# Screening data as filed in PubChem.
# aSyn UTR act = Activators working through SNCA 5'UTR binding (MLPCN); alpha-synuclein 5'UTR reporter, activators screen; activity score, % (tested at 7.5 µM), hits read low; 7.1% of 300,000 active; AID 1814; in the data active means activity score below about -60%
# * marks the source's active call; other numbers are inactive results. The list is a sample of the results.
SMILES,aSyn UTR act
COc1ccc2oc(C(=O)N3CCCc4ccccc43)c(C)c2c1,-91*
CSc1cccc(NC(=O)/C=C/c2ccc(Cl)cc2)c1,-160*
N/C(=N\OC(=O)c1cc(Br)ccc1Cl)c1cccnc1,-215*
O=C1c2ccccc2S(=O)(=O)N1Cc1nc2ccccc2s1,112
Cc1cc(C)nc(-n2nc(C)c(Sc3ccc(F)cc3)c2N)n1,-182*
O=C(Nc1ccccc1F)NC1CCCCCCC1,-115*
Cc1cccc(Nc2nc(-c3sc(C)nc3C)cs2)c1,-149*
COc1ccc(/C=C2/SC(=O)NC2=O)cc1,-118*
CN(C)CCCN(C(=O)c1sc2ccccc2c1Cl)c1nc2ccc(F)cc2s1,-99*
Cc1nn(-c2ccccc2)c(C)c1CCC(=O)O,-107*
Cc1cc(C)cc(N(CC(=O)Nc2ccc(-c3nc4ccc(C)cc4s3)cc2)S(C)(=O)=O)c1,-100*
Cc1ccc(OCC(=O)c2c[nH]c3ccccc23)c([N+](=O)[O-])n1,-67*
COc1ccccc1NC(=O)c1ccc(-c2ccccc2F)o1,-145*
Cc1ccc(S(=O)(=O)N2CCCCC2CCNC(=O)C(=O)Nc2ccccc2F)cc1 (stereo not given),-148*
O=C(Nc1ccccc1Cl)c1ccc(-c2ccccn2)s1,-120*
CCCn1c(N2CCN(CC(=O)c3c(C)n(C)c4ccc(OC)cc34)CC2)nc2c1c(=O)[nH]c(=O)n2C,63
Cc1nnc(SCc2ccc(F)cc2Cl)s1,-81*
Cc1cccc(C)c1NC(=O)COC(=O)c1cccc2c1C(=O)c1ccccc1C2=O,68
COC(=O)c1ccsc1NC(=O)c1ccc2c(c1)OCCO2,-97*
C/C(=N/NC(=O)c1ccoc1C)c1ccc(N2CCOCC2)cc1,-131*
CCOC(=O)Nc1nnc(/C=C/c2ccc(OC)cc2)s1,-94*
CC1=NN(c2ccccc2)C(=O)/C1=C/c1cc2cc(C)ccc2nc1N1CCCCC1,-107*
CCCc1nn(C)c(C(=O)Nc2cccc(CC)c2)c1Cl,-84*
Cc1ccc(C(=O)N2CCc3ccccc32)cc1,-112*
Cc1cccc(OCC(=O)Nc2cccc(O)c2)c1,-162*
SMILES,aSyn UTR act
O=C(CSc1ncc(-c2ccc(F)cc2)n1Cc1ccco1)Nc1ccc2c(c1)OCO2,-150*
Cc1ccc2cc(NC(=O)c3cccc(F)c3)ccc2n1,-79*
Fc1c(F)c(F)c(N/N=C/c2c[nH]c3ccccc23)c(F)c1F,-103*
C(=N\N1CCN(c2ccccc2)CC1)/c1ccccc1,-123*
c1ccc(-c2noc(-c3ccc4c(c3)OCO4)n2)nc1,91
CCc1nccn1CCC(=O)N1CCCC(N2CCN(c3cccc(Cl)c3)CC2)C1 (stereo not given),-67*
Oc1ccc(-c2csc(-c3cccnc3)n2)cc1O,-96*
CC(=O)c1ccc(Nc2ncnc3c2oc2ccccc23)cc1,-90*
O=C(NC1CCCCC1)c1cc2cc(Br)ccc2o1,-138*
C/C(=N\Nc1nc2ccc(Cl)cc2o1)c1ccccc1,-66*
CCOc1cc(C)c(S(=O)(=O)Nc2ccc3cn[nH]c3c2)cc1C,-74*
CCOC(=O)N1CCN(/C=C(\C#N)c2nc3ccccc3s2)CC1,-94*
O=C(CCCN1CCOCC1)c1ccc2c(c1)OCCO2,-81*
Clc1ccc(Sc2cnc3ccccc3n2)cc1,-75*
CCN1CCN(c2cc(C)c3cc(NC(=O)c4cccs4)ccc3n2)CC1,-109*
O=c1[nH]cnc2cc(-c3ccccc3)sc12,-95*
Nc1nc(Cl)nc2c1ncn2C1CC(O)C(CO)O1 (stereo not given),87
CCn1nc(C)c(CNC(=O)Nc2ccc3c(c2)OCO3)c1C,-70*
Cc1cc2ccccc2n1CCNC(=O)c1cccs1,-121*
CCc1ccc2c(COC(=O)c3n[nH]c4ccccc34)cc(=O)oc2c1,-175*
O=c1[nH]c(COc2ccc(Cl)cc2Cl)nc2ccccc12,-189*
CC1(C)CC(=O)c2sc(N3CCCCC3)nc2C1,-91*
Cc1cc(NC(=O)c2ccc([N+](=O)[O-])o2)ccc1NC(=O)c1ccco1,-110*
O=[N+]([O-])c1cc(Cl)ccc1-c1nc(-c2ccncc2)no1,-143*
COc1ccc(N2CCN(c3ncccn3)CC2)cc1,-130*
SMILES,aSyn UTR act
Cn1cc(C(=O)N2CCc3ccccc32)cn1,-63*
CSc1ccccc1C(=O)NCCSc1ccccc1,-66*
CCc1ccc(-c2ccc(SCC(=O)NCC3CCCO3)nn2)cc1 (stereo not given),-94*
CCn1c(CCc2ccccc2)nc2ccccc21,-76*
COc1cc(NC(=O)c2cc3nc(C)cc(C)n3n2)c(OC)cc1Cl,-214*
COC(=O)c1ccc(CSc2nc(N)cc(N)n2)cc1,-66*
Cc1cccc(NC(=O)c2ccc3ccccc3n2)c1C,-68*
COc1ccc2oc(C)c(C(=O)c3ccc(C)cc3)c2c1,-86*
COc1ccc2oc(-c3ccco3)cc(=O)c2c1,-129*
O=C(Nc1ccccc1F)c1ccc2snnc2c1,-77*
CC(=O)N/C(N)=N/c1nc(=O)c2ccccc2s1,-99*
Cc1ccc2[nH]cc(/C=C/c3cc[n+](C)cc3)c2c1,65
Cc1ccc2c(Cl)c(C(=O)Nc3cc(C)on3)sc2c1,-122*
CCC1(c2ccc(Cl)cc2)NC(=S)N(c2ccccc2)N1 (stereo not given),-71*
Cc1ccc(N/N=C/c2ccncc2)cc1,-120*
Nc1cccc(-c2cn3cc(C(F)(F)F)cc(Cl)c3n2)c1,-100*
Cn1ccs/c1=N\C(=O)Nc1cccc(C(F)(F)F)c1,-109*
O=C(Nc1ccc(Cl)cc1)c1csc(-c2ccncc2)n1,-66*
CN(C)C(=O)N1CCN(c2nc(-c3ccccc3)cs2)CC1,-192*
Nc1ccccc1-c1nc2ccccc2s1,-240*
CCCCn1cnc2c(oc3ccccc32)c1=O,-121*
Cn1ccnc1SCC(=O)Nc1ccc2c(c1)OCO2,-107*
Cc1ccsc1/C=N/Nc1nc(Cl)c(Cl)cc1Cl,-162*
Cc1ccc(N(CC(=O)Nc2ccc3c(c2)OCCO3)S(C)(=O)=O)cc1,-99*
CCOc1cc(/C=N/NC(=O)Nc2ccccc2)ccc1O,-197*
SMILES,aSyn UTR act
O=C(Nc1ccc(-c2nc3ccccc3[nH]2)cc1)c1ccco1,-133*
O=C(Nc1ccsn1)c1ccc(Cl)cc1Cl,-162*
O=C(NC(=S)Nc1ccc(N2CCOCC2)cc1)c1ccco1,-108*
Cc1cc(=O)n2nc(-c3ccccc3)sc2n1,-99*
O=S(=O)(/N=C(/Nc1ccccc1)c1ccccc1O)c1ccccc1,-79*
Cc1cc(C)cc(-c2nc(-c3ccncc3)no2)c1,-149*
COc1cc(CNCc2ccccn2)ccc1OCc1ccc(Cl)cc1,-66*
CCOC(=O)N1CCC(Nc2ncnc3c2cnn3-c2ccc(Cl)cc2)CC1,-133*
CN1CCC(=NOc2ccc([N+](=O)[O-])cc2)CC1,-93*
